Records with an inconclusive call do not appear. Unmarked numbers belong to inactive results. Calls of active or inactive are those of the source. Calls come from the whole dose curve; as a rule, active = well fitted inhibition curve with a large enough effect in the signal ratio in the repeat runs, with a control signal flat; inconclusive = weak or mixed curves, or effect the other way; inactive = flat fitted curve, though single readings scatter; the % refers to the signal ratio.
target: D(2) dopamine receptor (Homo sapiens) (UniProt P14416); assay: Dopamine D2 receptor (DRD2) small molecule antagonists, cell-based qHTS assay (AID 1963595); settings: HEK293-DRD2 cAMP HTRF antagonist mode; series mostly up to 92.4 µM; activity change, negative = inhibition: at the top concentration
Sequence (P14416 whole entry, looked up): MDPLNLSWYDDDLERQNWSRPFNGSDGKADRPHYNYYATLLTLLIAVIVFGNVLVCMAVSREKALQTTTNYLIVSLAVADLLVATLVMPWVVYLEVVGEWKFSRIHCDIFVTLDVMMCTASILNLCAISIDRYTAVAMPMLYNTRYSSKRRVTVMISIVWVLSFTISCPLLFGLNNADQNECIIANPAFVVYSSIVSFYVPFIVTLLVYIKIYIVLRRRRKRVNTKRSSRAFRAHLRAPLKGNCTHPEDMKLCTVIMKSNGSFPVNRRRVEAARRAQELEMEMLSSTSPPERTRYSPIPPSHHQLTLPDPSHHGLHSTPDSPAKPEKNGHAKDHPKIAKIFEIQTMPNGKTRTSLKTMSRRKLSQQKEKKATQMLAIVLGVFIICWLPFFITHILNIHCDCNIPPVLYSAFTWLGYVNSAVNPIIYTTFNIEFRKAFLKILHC
Summary of the method: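 HEK293 cells stably expressing DRD2 were preincubated with 0.1 mM Ro20-1724, then with compound for 10 min at room temperature. Cells were stimulated with 200 nM NKH477 plus 12 nM quinpirole for 30 min, and cAMP was read by HTRF.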
% is set by controls: 0 for no effect and ±100 for the full control effect.

For Oc1ccc2ccccc2c1, the Potency was “inactive”.
For CS(=O)(=O)Nc1ccc([N+](=O)[O-])cc1Oc1ccccc1, the Potency was “inactive”.

First: CCOC(=O)c1ccc(C2CCC(NC[C@H](O)COc3ccc(O)c(NS(C)(=O)=O)c3)CC2)cc1 (some centres undefined)
Second: CCOC(=O)[C@@H](C)Oc1ccc(Oc2nc3ccc(Cl)cc3o2)cc1
The “activity change, negative = inhibition” value of the first is lower: -0.658% for the first, -0.156% for the second.

First: COC(C(=O)O)c1ccccc1 (centres undefined)
Second: CCCCCCOC(=O)c1ccccc1
The “activity change, negative = inhibition” value of the first is higher: 11.9% for the first, 7.41% for the second.

Going from O=P(c1ccccc1)(c1ccccc1)c1ccccc1 to Oc1ccc(N=Nc2ccccc2)cc1, the “activity change, negative = inhibition” value rises from 0.184% to 1.97%.

For O=C(O)CCCCCCCCCCCBr, the “activity change, negative = inhibition” value was -1.34%.

Compared with CN(C)CC/C=C1\c2ccccc2COc2ccccc21, NC1=NCC2c3ccccc3Cc3ccccc3N12 (centres undefined) is higher in “activity change, negative = inhibition” value: -16.7% [at 42.5 µM] for the first, -1.57% [at 42.5 µM] for the second.

Compared with Cc1c(Nc2ncccc2C(=O)O)cccc1C(F)(F)F, CC(C(=O)O)c1ccc2c(c1)[nH]c1ccc(Cl)cc12 (centres undefined) is higher in “activity change, negative = inhibition” value: 1.73% [at 42.5 µM] for the first, 3.68% [at 42.5 µM] for the second.

Going from O=C(CS(=O)Cc1ccco1)NC/C=C\COc1cc(CN2CCCCC2)ccn1 (centres undefined) to CN(CCCN1c2ccccc2CCc2ccccc21)CC(=O)c1ccc(Cl)cc1, the “activity change, negative = inhibition” value falls from 6.7% [at 42.5 µM] to -1.08% [at 42.5 µM].

Compared with O=S(c1cc(Cl)cc(Cl)c1O)c1cc(Cl)cc(Cl)c1O, CC(=O)OCC=C(C)C is lower in “activity change, negative = inhibition” value: -0.297% [at 42.5 µM] for the first, -18% [at 42.5 µM] for the second.

First: c1ccc2sc(SSc3nc4ccccc4s3)nc2c1
Second: C=C/C=C/C=C/CCCCC
The activity change, negative = inhibition of the first is higher: 5.58% [at 18.9 µM] for the first, -7.54% [at 18.9 µM] for the second.

Reference: PubChem BioAssay (Tox21)
